According to PubChem BioAssay (Tox21):
Records with an inconclusive call do not appear. Entries that show only a call come without a potency. Calls of active or inactive are those of the source. Unless noted, the call rests on the fitted dose curve; in most records, active means well fitted curve in the direction sought with a large enough effect in the repeat runs; inconclusive means weak or mixed curves; inactive means no such curve, though single readings can be large; an effect the other way counts as inactive or inconclusive.

How the values were obtained:
[1] = qHTS assay for small molecule agonists of the p53 signaling pathway (AID 651631; calls by dose curve; further: nearly all actives have a fitted effect of over 15% in size; further: potency means the concentration at half of the fitted maximal effect); conditions: HCT-116 p53RE-bla reporter, beta-lactamase FRET ratio, 16 h; series mostly up to 73.3 µM
Summary of the method: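 Fluorescence intensity from cleaved LiveBLAzer B/G substrate (2 h, room temperature) served as the signal. Beforehand, HCT-116 reporter cells bearing p53 response elements were treated 16 h at 37 °C with DMSO-dissolved compounds.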

[2] = qHTS assay for small molecules that induce genotoxicity in human embryonic kidney cells expressing luciferase-tagged ATAD5 (AID 651632); conditions: HEK293T ATAD5-luciferase induction, 16 h; series mostly up to 83.3 µM; further: nearly all actives have a fitted effect of over 15% in size
Summary of the method: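 Cells were seeded at 2,000 per well, dosed with compound, and incubated 16 hr at 37C in 5% CO2. Luciferase activity was then quantified after a 30 min room-temperature incubation with Amplite.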

[3] = qHTS assay for small molecule agonists of the p53 signaling pathway - cell viability (AID 651633; calls by dose curve; further: nearly all actives have a fitted effect of over 30% in size; further: potency means the concentration at half of the fitted maximal effect); conditions: p53RE-bla HCT-116 viability, ATP luminescence, 16 h; series mostly up to 83.3 µM
Summary of the method: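 p53RE-bla cells, seeded at 4,000 per well and rested 5 h at 37 C/5% CO2, received compounds in DMSO for 16 h at 37 C. CellTiter-Glo was then added, and luminescence was read after 30 min at room temperature to gauge cytotoxicity.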

[4] = qHTS assay for small molecule disruptors of the mitochondrial membrane potential - cell viability (AID 720634; calls by dose curve;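 further: human HepG2 liver cancer cells; nearly all actives have a fitted effect of over 20% in size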); conditions: HepG2 viability, ATP luminescence (CellTiter-Glo), 1 h; series mostly up to 83.2 µM
Summary of the method: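 Cytotoxicity was measured by ATP quantitation in HepG2 wells that had first been treated with compound for 1 hr and stained with m-MPI dye; CellTiter-Glo incubation was 30 min at room temperature.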

[5] = qHTS assay for small molecule disruptors of the mitochondrial membrane potential (AID 720635); conditions: HepG2 mitochondrial membrane potential, Mito-MPS dye ratio; series mostly up to 83.2 µM; further: potency means the concentration at half of the fitted maximal effect
Summary of the method: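 HepG2 cells (2,000/well) attached overnight at 37C, then took compound for 1 hr at 37C, 5% CO2. Mito-MPS dye was added for 30 min; fluorescence was read at 490/535 nm (monomers) and 540/590 nm (aggregates).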

[6] = qHTS assay to test for compound auto fluorescence at 535 nm (green) in HepG2 cells (AID 720675); conditions: green autofluorescence 485/535 nm, 1 h; series mostly up to 91.3 µM
[7] = qHTS assay to test for compound auto fluorescence at 460 nm (blue) in HEK293 cells (AID 720678); conditions: blue autofluorescence 405/460 nm; series mostly up to 91.3 µM
Summary of the method: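 Blue read-out at excitation 405 nm and emission 460 nm follows overnight compound exposure of HEK293 cells at 37C in 5% CO2. Activity is given as auto fluorescence equivalency to triamterene.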

[8] = qHTS assay to test for compound auto fluorescence at 590 nm (red) in HEK293 cells (AID 720679); conditions: red autofluorescence 540/590 nm; series mostly up to 91.3 µM
Summary of the method: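 Red channel, Ex/Em 540/590nm; signal expressed as equivalency to Rose Bengal sodium. HEK293, 2,000 cells/well, 10% dialyzed FBS; 23 nL compound pinned after 4-5 hr attachment; overnight 37C/5% CO2 before reading.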

[9] = qHTS assay to test for compound auto fluorescence at 590 nm (red) in HepG2 cells (AID 720674); conditions: HepG2 autofluorescence, red 540/590 nm, 1 h; series mostly up to 91.3 µM
Summary of the method: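 Rose Bengal sodium served as the red fluorophore standard. HepG2 monolayers (overnight attachment, MEM with 10% FBS) were exposed to test compounds for 1 hr at 37 C and read at Ex 540/Em 590 nm.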

[10] = qHTS assay for small molecules that induce genotoxicity in human embryonic kidney cells expressing luciferase-tagged ATAD5 - cell viability (AID 651634; calls by dose curve; further: nearly all actives have a fitted effect of over 25% in size); conditions: HEK293T ATAD5-luc cells viability, CellTiter-Fluor, 15.5 h; series mostly up to 83.3 µM
Summary of the method: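 Cells (HEK293T, luciferase-tagged ATAD5) are seeded at 2,000 per well, dosed with compound or DMSO vehicle, and incubated 15.5 hr at 37C and 5% CO2. CellTiter-Fluor is added for 30 min before fluorescence is measured.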

With `O=[N+]([O-])c1ccc2[nH]ncc2c1` the Potency [1] was “inactive”, the Potency [2] was “inactive” and the Potency [3] was “inactive”. The Potency [4] was “inactive”, the Potency [5] was 38.5 µM (active) and the Potency [6] was “inactive”. For the same compound, the outcome [7] was “inactive” and the Potency [8] was “inactive”.
With `O=C1OC(CN2CCOCC2)CN1/N=C/c1ccc([N+](=O)[O-])o1` (centres undefined) the Potency [1] was “inactive”, the Potency [2] was “inactive” and the Potency [3] was “inactive”. For the same compound, the Potency [5] was “inactive”, the fluorescence, relative to Rose Bengal [9] was -0.0946% [at 18.6 µM] (inactive) and the fluorescence, % of fluorescein control [6] was -0.0437% [at 18.6 µM] (inactive). For the same compound, the fluorescence, % of triamterene [7] was -0.0248% [at 18.6 µM] (inactive) and the fluorescence, % of fluorescent control [8] was 0.088% [at 18.6 µM] (inactive).
With `C[N+](C)(C)CCOC(=O)CCC(=O)OCC[N+](C)(C)C` the Potency [1] was “inactive”, the Potency [2] was “inactive” and the Potency [10] was “inactive”. The Potency [4] was “inactive”, the Potency [5] was “inactive” and the outcome [7] was “inactive”. The Potency [8] was “inactive”.
For `O=C1[C@H]2CCCC[C@H]2C(=O)N1CCCCN1CCN(c2nsc3ccccc23)CC1`, the Potency [1] was “inactive”, the Potency [2] was “inactive” and the Potency [3] was “inactive”. The Potency [9] was “inactive”, the Potency [6] was “inactive” and the outcome [7] was “inactive”. The Potency [8] was “inactive”.
In the case of `C#CCN(C)CCCOc1ccc(Cl)cc1Cl`, the Potency [1] is reported as “inactive”, the Potency [2] is reported as “inactive” and the Potency [10] is reported as “inactive”. The Potency [4] was “inactive”, the Potency [9] was “inactive” and the Potency [6] was “inactive”. The outcome [7] was “inactive” and the Potency [8] was “inactive”.
In the case of `O=C(O)CNCC(=O)O`, the activation [1] is reported as -5.9% [at 8.3 µM] (inactive), the activation [2] is reported as 0.678% [at 8.08 µM] (inactive) and the activity change, negative = cytotoxicity [3] is reported as 6.66% [at 8.08 µM] (inactive). For the same compound, the activity change, negative = cytotoxicity [4] was -5.3% [at 8.08 µM] (inactive), the ratio activity, negative = MMP loss [5] was 15% [at 8.08 µM] (inactive) and the fluorescence, relative to Rose Bengal [9] was -0.419% [at 3.72 µM] (inactive). For the same compound, the fluorescence, % of fluorescein control [6] was -0.0488% [at 3.72 µM] (inactive), the fluorescence, % of triamterene [7] was -0.267% [at 3.72 µM] (inactive) and the fluorescence, % of fluorescent control [8] was -0.0175% [at 3.72 µM] (inactive).
For `O=C1CCC(=O)O1`, the Potency [1] was “inactive”, the Potency [2] was “inactive” and the Potency [10] was “inactive”. For the same compound, the Potency [4] was “inactive”, the Potency [5] was “inactive” and the Potency [9] was “inactive”. For the same compound, the Potency [6] was “inactive”, the outcome [7] was “inactive” and the Potency [8] was “inactive”.
With `CCCCC(CC)COC(=O)COc1ccc(Cl)cc1Cl` (centres undefined) the Potency [1] was “inactive”, the Potency [2] was “inactive” and the Potency [10] was “inactive”. The Potency [4] was “inactive”, the Potency [5] was “inactive” and the Potency [9] was “inactive”. The Potency [6] was “inactive”, the outcome [7] was “inactive” and the Potency [8] was “inactive”.
With `COc1ccc(C(=O)c2ccc(OC)cc2O)c(O)c1` the Potency [1] was 19.5 µM (active), the Potency [2] was “inactive” and the Potency [10] was “inactive”. The Potency [5] was 6.16 µM (active), the Potency [6] was “inactive” and the outcome [7] was “inactive”. For the same compound, the Potency [8] was “inactive”.
For `CC(COCCO)OCCO` (centres undefined), the Potency [1] was “inactive”, the Potency [2] was “inactive” and the Potency [10] was “inactive”. The Potency [9] was “inactive”, the outcome [7] was “inactive” and the Potency [8] was “inactive”.
For `CNC(=O)CN(CCN(CCN(CC(=O)[O-])CC(=O)NC)CC(=O)[O-])CC(=O)[O-].O.[Gd+3]`, the Potency [1] was “inactive”, the Potency [2] was “inactive” and the Potency [4] was “inactive”. The Potency [5] was “inactive”, the Potency [9] was “inactive” and the Potency [6] was “inactive”. For the same compound, the outcome [7] was “inactive” and the Potency [8] was “inactive”.
For `COc1ccc(S(=O)(=O)N2C(=O)[C@@](c3ccccc3OC)(N3C[C@H](O)C[C@H]3C(=O)N(C)C)c3cc(Cl)ccc32)c(OC)c1`, the Potency [1] was “inactive”, the Potency [2] was “inactive” and the Potency [3] was “inactive”. The Potency [4] was “inactive”, the Potency [5] was “inactive” and the Potency [9] was “inactive”. The outcome [7] was “inactive” and the Potency [8] was “inactive”.
For `CC(=O)OC[C@H]1O[C@@H](n2ncc(=O)[nH]c2=O)[C@H](OC(C)=O)[C@@H]1OC(C)=O`, the Potency [1] was 1.88 µM (active), the Potency [2] was “inactive” and the Potency [10] was “inactive”. The Potency [4] was “inactive”, the Potency [5] was “inactive” and the Potency [9] was “inactive”. For the same compound, the Potency [6] was “inactive”, the outcome [7] was “inactive” and the Potency [8] was “inactive”.
With `CCOC(=O)c1cccnc1` the Potency [1] was “inactive”, the Potency [2] was “inactive” and the Potency [3] was “inactive”. The Potency [5] was “inactive”, the Potency [9] was “inactive” and the Potency [6] was “inactive”. The outcome [7] was “inactive” and the Potency [8] was “inactive”.
For `CC(CSC(=O)c1ccccc1)C(=O)N1C[C@@H](Sc2ccccc2)C[C@H]1C(=O)O` (some centres undefined), the Potency [2] was “inactive”, the Potency [3] was “inactive” and the Potency [10] was “inactive”. The Potency [4] was “inactive”, the Potency [5] was “inactive” and the Potency [9] was “inactive”. The Potency [8] was “inactive”.
In the case of `CCn1cc(C(=O)O)c(=O)c2cnc(N3CCNCC3)nc21`, the Potency [1] is reported as “inactive”, the Potency [3] is reported as “inactive” and the Potency [10] is reported as “inactive”. For the same compound, the Potency [4] was “inactive”, the Potency [5] was “inactive” and the fluorescence, relative to Rose Bengal [9] was 0.305% [at 18.6 µM] (inactive). The fluorescence, % of fluorescein control [6] was -0.0874% [at 18.6 µM] (inactive), the fluorescence, % of triamterene [7] was -0.0251% [at 18.6 µM] (inactive) and the fluorescence, % of fluorescent control [8] was -0.324% [at 18.6 µM] (inactive).
In the case of `CCCCCCCCCCCCCCCCCCOS(=O)(=O)O`, the Potency [2] is reported as “inactive”, the Potency [3] is reported as 61.1 µM (active) and the Potency [10] is reported as “inactive”. For the same compound, the Potency [4] was “inactive”, the Potency [9] was “inactive” and the Potency [6] was “inactive”. The outcome [7] was “inactive” and the Potency [8] was “inactive”.
In the case of `CCCCCCCCCCCc1ccccc1`, the Potency [2] is reported as “inactive”, the Potency [3] is reported as “inactive” and the Potency [10] is reported as “inactive”. The Potency [4] was “inactive”, the Potency [6] was “inactive” and the outcome [7] was “inactive”. The Potency [8] was “inactive”.
With `C[N+]1(C)CCC(OC(=O)C(O)(c2ccccc2)C2CCCC2)C1` (centres undefined) the Potency [2] was “inactive”, the Potency [3] was “inactive” and the Potency [10] was “inactive”. For the same compound, the Potency [4] was “inactive”, the Potency [5] was “inactive” and the Potency [9] was “inactive”. For the same compound, the Potency [6] was “inactive”, the outcome [7] was “inactive” and the Potency [8] was “inactive”.
With `CC(=O)c1cccc([N+](=O)[O-])c1` the Potency [1] was “inactive”, the Potency [4] was “inactive” and the Potency [5] was “inactive”. For the same compound, the Potency [9] was “inactive”, the outcome [7] was “inactive” and the Potency [8] was “inactive”.
For `CCN(CC)CCOC(=O)C(c1ccccc1)C1CCCCC1` (centres undefined), the Potency [2] was “inactive”, the Potency [3] was “inactive” and the Potency [10] was “inactive”. The Potency [4] was “inactive”, the Potency [9] was “inactive” and the Potency [6] was “inactive”. For the same compound, the outcome [7] was “inactive” and the Potency [8] was “inactive”.
With `O=C(OCCc1ccccc1)c1ccccc1` the Potency [1] was “inactive”, the Potency [3] was “inactive” and the Potency [10] was “inactive”. For the same compound, the Potency [4] was “inactive”, the Potency [5] was “inactive” and the Potency [9] was “inactive”. The Potency [6] was “inactive”, the outcome [7] was “inactive” and the Potency [8] was “inactive”.
